High-throughput results as filed in PubChem BioAssay.
Rows were chosen to be rich in hits. Some 1.1% of all compounds tested hit in one or more screens of this group.
OPRM1-OPRD1 ag: agonists of human mu-delta opioid receptor heterodimerization | cells, OPRM1-OPRD1 heterodimerization, luminescence | activation, % at 9.3 µM | 0.3% of 340,000 active | P35372+P41143 | AID 504326;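 note: 0% = vehicle-treated cells and 100% = reference agonist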
Target sequence (P35372 whole entry, looked up): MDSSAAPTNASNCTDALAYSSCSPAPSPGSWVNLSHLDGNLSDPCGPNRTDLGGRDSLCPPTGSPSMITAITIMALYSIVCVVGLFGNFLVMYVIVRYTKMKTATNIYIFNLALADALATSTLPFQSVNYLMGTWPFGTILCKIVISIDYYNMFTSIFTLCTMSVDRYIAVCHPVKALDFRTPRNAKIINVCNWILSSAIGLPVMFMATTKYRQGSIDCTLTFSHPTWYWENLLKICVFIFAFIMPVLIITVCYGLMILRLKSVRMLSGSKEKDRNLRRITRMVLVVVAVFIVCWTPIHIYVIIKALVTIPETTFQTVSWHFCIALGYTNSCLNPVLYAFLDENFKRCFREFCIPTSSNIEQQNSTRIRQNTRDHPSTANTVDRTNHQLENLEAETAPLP
Target sequence (P41143 whole entry, looked up): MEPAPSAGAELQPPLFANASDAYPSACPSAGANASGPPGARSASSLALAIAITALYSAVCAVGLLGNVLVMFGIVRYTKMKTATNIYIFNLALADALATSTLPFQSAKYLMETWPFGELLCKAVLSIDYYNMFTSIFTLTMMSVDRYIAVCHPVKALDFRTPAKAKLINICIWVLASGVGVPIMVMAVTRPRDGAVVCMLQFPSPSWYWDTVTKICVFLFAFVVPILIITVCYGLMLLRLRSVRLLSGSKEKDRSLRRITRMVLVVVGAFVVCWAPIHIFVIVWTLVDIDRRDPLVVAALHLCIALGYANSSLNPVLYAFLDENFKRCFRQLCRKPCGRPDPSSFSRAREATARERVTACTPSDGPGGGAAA
MOR-DOR inv ag: inverse agonist of human OPRM1-OPRD1 heterodimerization; cell-based MOR-DOR heterodimer luminescence, inverse agonism; inhibition, % at 9.3 µM; 0.21% of 340,000 active; in the data active = inhibition above about 22%, passing the limit was not always enough;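 note: 0% = cells with DMSO and 100% = wells without cells with DMSO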
HTR5A inv ctr: counter-screen for OPRM1-OPRD1 inverse agonists: human HTR5A inverse agonism; inhibition, % at 9.3 µM; HTR5A cell line, luminescence; 0.083% of 340,000 active; P47898; in the data active = inhibition mostly above about 23%, no sharp cut-off; inactive = mostly below about 18%;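 note: 0% = cells with DMSO and 100% = no-cell wells with DMSO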
HTR5A ag: counter-screen for OPRM1-OPRD1 agonists: human HTR5A agonism | 0.61% of 340,000 active | P47898 | activation, % at 9.3 µM | HTR5A agonist assay, luminescence, cell-based; in the data active = activation mostly above about 9.5%, no sharp cut-off; inactive = mostly below about 7.6%;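 note: 0% = cells with vehicle only and 100% = reference agonist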
MOR-DOR ag conf: confirmation of human OPRM1-OPRD1 heterodimerization agonists; 45% of 830 active; activation, % at 9.3 µM; AID 504904; shares compounds with OPRM1-OPRD1 ag; cells, MOR-DOR heterodimerization, luminescence complementation;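 note: 0% = vehicle-treated cells and 100% = reference agonist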
HTR5A ag counter: counter-screen for OPRM1-OPRD1 agonists: human HTR5A agonism; shares compounds with OPRM1-OPRD1 ag; activation, % at 9.3 µM; AID 504905; 8% of 830 active; HTR5A agonist counterscreen, cell luminescence; in the data active = activation above about 17%;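 note: 0% = vehicle-treated cells and 100% = reference agonist response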
* = called active by the depositor; i = inactive; · = no result given. Cut-off read from the data, not from the text of the source, unless noted: active = activation above about 18%; inactive = the rest.

SMILES	OPRM1-OPRD1 ag	MOR-DOR inv ag	HTR5A inv ctr	HTR5A ag	MOR-DOR ag conf	HTR5A ag counter
CC(C)[C@H](NC(=O)c1ccccc1Cl)C(=O)OCC(=O)NC(=O)NCc1ccco1	314*	i	9	-4	1	-6
CSc1nccc(N/N=C/c2ccccc2)n1	-1	5	7	-2	·	·
COC(=O)c1cc(S(=O)(=O)NCC2CCN(Cc3ccc(F)cc3)CC2)cn1C	-2	9	-3	1	·	·
O=C1C(=O)N(CC(=O)N2CCCC2)c2ccccc21	-5	28	5	2	·	·
CCOC(=O)C1(Cc2ccc(Cl)cc2)CCN(Cc2cn(CC)nc2C)CC1	21*	-102	-18	6	11	0
Clc1cccc(Cl)c1CSc1nnc(-c2ccncc2)s1	21*	-105	4	2	8	5
O=C(/C=C/c1ccc2c(c1)OCO2)c1ccc(O)cc1O	3	-18	-7	2	·	·
O=c1cc(CN2CCN(S(=O)(=O)c3ccccc3)CC2)nc2ccc(Cl)cn12	1	-2	20	-8	·	·
COc1ccccc1CN(Cc1nc2ccccc2c(=O)[nH]1)S(=O)(=O)c1ccc2ccccc2c1	20*	-120	5	-2	-1	0
O=C(C1=NN(c2ccccc2)C(=O)CC1)N1CCc2ccccc2C1	-4	22	5	-3	·	·
Cc1ccc(Cl)cc1NC(=O)CNCC(c1ccccc1)N(C)C (stereo not given)	50*	-228	-12	4	76*	1
CN(C)C(CNC(=S)Nc1cccc(Cl)c1)c1cccnc1 (stereo not given)	324*	i	18	1	331*	5
CCSC(=O)N1c2ccc(OC)cc2C=CC1C#N (stereo not given)	-1	5	-28	7	·	·
O=C(O)CC1(CC(=O)NCc2ccncc2)CCCCC1	-1	4	-4	3	·	·
CC(=O)Nc1ccc(CN2CCCC(C(=O)c3cccc(C(F)(F)F)c3)C2)cc1 (stereo not given)	58*	-366	14	1	56*	-2
O=C(CCC(=O)OCc1ccc([N+](=O)[O-])cc1)Nc1ccccc1Cl	-4	19	14	-6	·	·
O=C1Cc2c([nH]c3ccc([N+](=O)[O-])cc23)-c2ccccc2N1	22*	-108	-3	1	9	2
COc1ccc(NC(=O)c2cc(-c3ccco3)nc3ccccc23)cc1	50*	-251	-3	4	22*	20*
CCOC(=O)C1(CCOc2ccccc2)CCN(Cc2cccc(-n3cccn3)c2)CC1	33*	-170	-2	1	17	-1
O=C(COc1ccc(/C=N/NC(=O)c2cc3ccccc3o2)cc1Br)Nc1ccccc1	45*	-264	-57	4	41*	15
COC(=O)Nc1ccc(S(=O)(=O)N2CCC(C(=O)NCc3ccc4c(c3)OCO4)CC2)cc1	-1	4	6	-2	·	·
CN(C)CCCN(C(=O)c1ccc(S(=O)(=O)N2CCc3ccccc3C2)cc1)c1nc2c(F)cc(F)cc2s1	341*	i	17	-7	396*	0
O=C1Nc2ccccc2Nc2ccccc21	-3	16	-3	1	·	·
CCCCC1(CC)SCC(=O)NC1=O (stereo not given)	0	2	12	-3	·	·
COc1ccc(NS(=O)(=O)c2ccc(O)c(NC(=O)c3cc4c(C)nn(-c5ccc(F)cc5)c4s3)c2)cc1	20*	-123	1	0	51*	1
SMILES	OPRM1-OPRD1 ag	MOR-DOR inv ag	HTR5A inv ctr	HTR5A ag	MOR-DOR ag conf	HTR5A ag counter
COC1=CC(=O)c2c(ccc3ncnc(N)c23)C1=O	41*	-180	-12	3	1	1
Cc1ccc(S(=O)(=O)N2CCOCC2)cc1NC(=O)COC(=O)/C=C/c1ccc(F)cc1	-1	7	-3	1	·	·
CCOc1ccc(NC(=S)N2CCN(S(=O)(=O)c3ccccc3)CC2)cc1	31*	-128	11	-4	1	-1
O=C(Cn1nnc(-c2ccccc2F)n1)NCc1ccco1	-2	11	7	-2	·	·
CC(C)c1ccc(NC(=O)C2C3C=CC4(O3)C2C(=O)N(CCCN2CCCCC2)C4C(=O)NC2CCCCC2)cc1 (stereo not given)	26*	-212	-8	3	-1	-8
CCOc1ccc2nc(NC3=NC(C)(C)C=C(C)N3)nc(C)c2c1	158*	i	0	0	1	-1
O=C1CC[C@@]23CCCN2C(=O)CCCC3C1 (stereo not given in full)	-1	7	-3	1	·	·
O=C1C=C(NCCc2cc(Br)c(O)c(Br)c2)C(=O)c2ncccc21	36*	-157	-25	6	10	4
COc1cccc(CC2(CO)CCCN(Cc3ccccc3-c3ccco3)C2)c1 (stereo not given)	97*	i	-29	-1	128*	1
COCCNC(=O)c1onc(CSc2ccccc2)c1C(=O)NCCOC	0	0	-23	8	·	·
CCc1ccc(-c2nc(CS(=O)CC(=O)NCCCN3CCOCC3)c(C)o2)cc1 (stereo not given)	-3	18	-17	2	·	·
COc1ccc(C2Nc3ccccc3C(=O)N2Cc2ccco2)cc1COc1ccc([N+](=O)[O-])cc1 (stereo not given)	22*	-110	-2	1	13	-1
COc1ccc2oc(C(=O)CCC(=O)O)c(N)c2c1	2	-9	19	0	·	·
Cc1ccc(N=C2NC(=O)CS2)cc1	-1	7	9	10	·	·
CCc1ccc(NC(=O)CCC(=O)Nc2nnc(C(F)(F)F)s2)cc1	-3	16	13	-2	·	·
CC(C)(C)C1CCC(=NNC(=O)c2cc3c(s2)CCCC3)CC1 (stereo not given)	2	-10	-2	2	·	·
Cc1ccc(SCC(=O)OCC(=O)N(CC(C)C)c2c(N)n(Cc3ccccc3)c(=O)[nH]c2=O)cc1C	2	-10	10	-4	·	·
CN(C)c1ccc(N2C(=NC(=O)CC3CCCCC3)SC3CS(=O)(=O)CC32)cc1 (stereo not given)	0	-2	11	6	·	·
CCCn1ncc(CN2CCC(Cc3cccc(F)c3)(C(=O)OCC)CC2)c1C	3	-14	-2	1	·	·
CCOC(=O)c1nnn(CC(=O)N2N=C(c3cc(C)ccc3C)CC2c2ccc(OC)cc2)c1C(=O)OCC (stereo not given)	20*	-109	18	1	2	62*
